Results published in the antibiotic and cytotoxicity screens of Wong et al. (2023).
Screen size: about 39,000 compounds; about 1,500 (3.8%) were called active. The list comes from a sample in which actives are over-represented; it also holds similar structures and randomly drawn compounds.

What follows are molecules tested on HSkMC (human skeletal muscle cells) (assay: cytotoxicity call (relative viability < 0.9)). Details: 10 µM.
In the case of `Cc1ccc(S(=O)(=O)N(C)C[C@@H]2Oc3ccc(NC(=O)CCCN(C)C)cc3C(=O)N([C@@H](C)CO)C[C@@H]2C)cc1`, the cytotoxicity call is reported as “inactive”. With `C[C@@H]1CN([C@H](C)CO)C(=O)Cc2cc(NS(=O)(=O)c3cccs3)ccc2O[C@H]1CN(C)S(=O)(=O)c1ccc(F)cc1` the cytotoxicity call was “inactive”. In the case of `Cc1noc(C)c1S(=O)(=O)N(C)C[C@@H]1OCCCC[C@@H](C)Oc2ccc(NC(=O)Nc3ccccc3)cc2C(=O)N([C@@H](C)CO)C[C@@H]1C`, the cytotoxicity call is reported as “inactive”. With `COc1ccc(S(=O)(=O)Nc2ccc3c(c2)CC(=O)N([C@@H](C)CO)C[C@H](C)[C@@H](CN(C)Cc2ccc(Cl)c(Cl)c2)O3)cc1` the cytotoxicity call was “inactive”. With `C[C@@H]1CN([C@H](C)CO)C(=O)Cc2cc(NC(=O)Nc3ccc(C(F)(F)F)cc3)ccc2O[C@@H]1CN(C)Cc1ccc(C(=O)O)cc1` the cytotoxicity call was “inactive”. `COCC#Cc1ccc2c(c1)O[C@@H](CN(C)C(=O)C1CCOCC1)[C@H](C)CN([C@@H](C)CO)S2(=O)=O` was tested, and the cytotoxicity call was “inactive”. With `CC(C)(N)c1ccccc1Br` the cytotoxicity call was “inactive”. For `Cc1ccc(S[C@]2(C(=O)NCc3ccccc3)CC(=O)N(Cc3cc(C(F)(F)F)cc(C(F)(F)F)c3)[C@@H]2c2ccc(CO)cc2)cc1`, the cytotoxicity call was “inactive”. For `COc1cc2nc(N3CCCN(Cc4ccccc4)CC3)nc(Nc3ccc(F)c(Cl)c3)c2cc1OC`, the cytotoxicity call was “active”. In the case of `C[C@@H]1CN([C@H](C)CO)C(=O)Cc2cc(NC(=O)Cc3ccccc3)ccc2O[C@H]1CN(C)Cc1ccc(C(F)(F)F)cc1`, the cytotoxicity call is reported as “inactive”. For `COc1ccc(NC(=O)Nc2ccc3c(c2)C(=O)N([C@H](C)CO)C[C@@H](C)[C@@H](CN(C)Cc2ccc(Cl)c(Cl)c2)OCCCC[C@H](C)O3)cc1`, the cytotoxicity call was “inactive”. In the case of `C[C@@H]1CN([C@H](C)CO)C(=O)c2cccc(NC(=O)Nc3cccc4ccccc34)c2O[C@@H]1CN(C)S(=O)(=O)c1ccc(Cl)cc1`, the cytotoxicity call is reported as “active”. With `COc1ccc(S(=O)(=O)Nc2ccc3c(c2)C(=O)N([C@H](C)CO)C[C@@H](C)[C@H](CN(C)Cc2ccc(Cl)c(Cl)c2)OCCCC[C@H](C)O3)cc1` the cytotoxicity call was “active”. For `C[C@H](CO)N1C[C@H](C)[C@H](CN(C)C(=O)c2ccc3c(c2)OCO3)Oc2cc(-c3cncnc3)ccc2S1(=O)=O`, the cytotoxicity call was “inactive”. In the case of `Cc1noc(C)c1S(=O)(=O)Nc1ccc2c(c1)C(=O)N([C@H](C)CO)C[C@H](C)[C@H](CN(C)C(=O)Nc1ccc(C(F)(F)F)cc1)OCCCC[C@H](C)O2`, the cytotoxicity call is reported as “active”. For `C[C@H]1CN([C@@H](C)CO)C(=O)c2cc(NS(=O)(=O)c3ccccc3)ccc2O[C@@H]1CN(C)Cc1ccc(Oc2ccccc2)cc1`, the cytotoxicity call was “inactive”. For `Cn1cnc(S(=O)(=O)N2C[C@H](O)COC[C@@H]3O[C@H](CC(=O)NCc4cc(F)cc(F)c4)CC[C@H]32)c1`, the cytotoxicity call was “inactive”. With `C[C@H]1CN([C@@H](C)CO)C(=O)c2c(c3ccccc3n2C)-c2ccccc2CO[C@H]1CN(C)C(=O)Nc1ccc(-c2ccccc2)cc1` the cytotoxicity call was “inactive”. For `C[C@@H]1CN([C@@H](C)CO)S(=O)(=O)c2ccc(C#CC3(O)CCCC3)cc2O[C@H]1CN(C)C(=O)Nc1ccc(F)cc1`, the cytotoxicity call was “inactive”. For `COc1ccc(NC(=O)N2C[C@H](O)COC[C@@H]3O[C@H](CC(=O)NCc4ccccc4OC)CC[C@H]32)cc1`, the cytotoxicity call was “inactive”. For `CC(C)NC(=O)Nc1cccc2c1O[C@@H](CN(C)Cc1ccc3c(c1)OCO3)[C@@H](C)CN([C@H](C)CO)C2=O`, the cytotoxicity call was “inactive”. With `C[C@H]1CN([C@@H](C)CO)C(=O)Cc2cc(NS(=O)(=O)c3ccc(Cl)cc3)ccc2O[C@H]1CN(C)Cc1ccc(C(F)(F)F)cc1` the cytotoxicity call was “active”. `C[C@@H]1CCCCO[C@H](CN(C)C(=O)c2ccccc2)[C@H](C)CN([C@@H](C)CO)C(=O)c2cc(NC(=O)Nc3ccc(F)cc3)ccc2O1` was tested, and the cytotoxicity call was “inactive”. With `C[C@@H]1CN([C@@H](C)CO)C(=O)Cc2cc(NC(=O)Nc3ccccc3)ccc2O[C@@H]1CN(C)C(=O)Nc1ccc(C(F)(F)F)cc1` the cytotoxicity call was “inactive”. `CS(=O)(=O)Cc1nc2ccccc2oc1=O` was tested, and the cytotoxicity call was “inactive”. `C[C@@H]1CN([C@@H](C)CO)C(=O)c2cc(NC(=O)Cc3cn(C)c4ccccc34)ccc2O[C@@H]1CN(C)Cc1ccc(C(F)(F)F)cc1` was tested, and the cytotoxicity call was “inactive”. With `CCOC(=O)c1c(CN2CCN(c3ccc(C)cc3)CC2)n(-c2ccccc2)c2cc(Br)c(OC)cc12` the cytotoxicity call was “inactive”. With `Oc1c(Cl)cc(Cl)c(Cl)c1Cc1c(O)c(Cl)cc(Cl)c1Cl` the cytotoxicity call was “active”. `NC(=O)c1nc2c(s1)CCNCC2` was tested, and the cytotoxicity call was “inactive”. With `COc1ccc(NC(=O)N(C)C[C@H]2OCCCC[C@H](C)Oc3ccc(NC(=O)c4ccncc4)cc3C(=O)N([C@H](C)CO)C[C@@H]2C)cc1` the cytotoxicity call was “inactive”. For `COc1ccc(CNC(=O)[C@H](c2ccc(C)cc2)N(Cc2cccs2)C(=O)c2ccc3c(c2)OCCO3)cc1`, the cytotoxicity call was “active”. For `C[C@H](CO)N1C[C@H](C)[C@H](CN(C)S(=O)(=O)c2ccc(F)cc2)Oc2ccc(NC(=O)Nc3ccc(C(F)(F)F)cc3)cc2C1=O`, the cytotoxicity call was “active”. `O=C([O-])C(O)C(O)C(O)C(O)CO.[Na+]` (stereo not drawn) was tested, and the cytotoxicity call was “inactive”. In the case of `COc1ccc(S(=O)(=O)Nc2ccc3c(c2)C(=O)N([C@@H](C)CO)C[C@@H](C)[C@@H](CN(C)Cc2ccc(C(=O)O)cc2)OCCCC[C@H](C)O3)cc1`, the cytotoxicity call is reported as “inactive”. For `COCC(=O)N(C)C[C@H]1Oc2cc(C#CC(C)(C)O)ccc2S(=O)(=O)N([C@@H](C)CO)C[C@H]1C`, the cytotoxicity call was “inactive”. With `C[C@@H]1CN([C@@H](C)CO)C(=O)c2cc(C#Cc3ccccc3F)cnc2O[C@H]1CN(C)C(=O)c1ccc2c(c1)OCO2` the cytotoxicity call was “inactive”. With `COc1ccc(NC(=O)Nc2ccc3c(c2)C(=O)N([C@H](C)CO)C[C@@H](C)[C@@H](CN(C)Cc2ccc(C(F)(F)F)cc2)OCCCC[C@@H](C)O3)cc1` the cytotoxicity call was “active”. In the case of `C[C@H](CO)N1C[C@H](C)[C@H](CN(C)C(=O)Cc2ccccc2)OCCCC[C@H](C)Oc2ccc(NC(=O)Nc3ccc4c(c3)OCO4)cc2C1=O`, the cytotoxicity call is reported as “inactive”. In the case of `FC(F)(F)c1cc(NC(=S)Nc2ccc(Br)cc2-c2nn[nH]n2)cc(C(F)(F)F)c1`, the cytotoxicity call is reported as “active”. For `Cc1noc(C)c1S(=O)(=O)N(C)C[C@H]1Oc2ccc(NC(=O)Cc3cn(C)c4ccccc34)cc2CC(=O)N([C@H](C)CO)C[C@@H]1C`, the cytotoxicity call was “inactive”. With `C[C@H]1CN([C@@H](C)CO)C(=O)Cc2cc(NC(=O)Nc3ccccc3)ccc2O[C@H]1CN(C)Cc1ccc(C(F)(F)F)cc1` the cytotoxicity call was “active”. In the case of `Cc1ccc(-c2ccc3c(c2)O[C@@H](CN(C)C(=O)Nc2ccc(C(F)(F)F)cc2)[C@H](C)CN([C@H](C)CO)S3(=O)=O)cc1`, the cytotoxicity call is reported as “active”. `Cc1noc(C)c1NC(=O)Nc1ccc2c(c1)C(=O)N([C@H](C)CO)C[C@H](C)[C@H](CN(C)C(=O)Nc1cccc3ccccc13)OCCCC[C@H](C)O2` was tested, and the cytotoxicity call was “active”. `C[C@H](CO)N1C[C@H](C)[C@@H](CN(C)Cc2ccc(C(F)(F)F)cc2)Oc2ccc(NC(=O)Nc3ccc4c(c3)OCO4)cc2CC1=O` was tested, and the cytotoxicity call was “active”. `Cc1noc(C)c1NC(=O)Nc1cccc2c1O[C@H](CN(C)Cc1ccc(Oc3ccccc3)cc1)[C@@H](C)CN([C@H](C)CO)C2=O` was tested, and the cytotoxicity call was “inactive”. In the case of `COC(=O)C[C@H]1CC[C@@H]2[C@H](COC[C@H](O)CN2S(=O)(=O)c2cn(C)cn2)O1`, the cytotoxicity call is reported as “inactive”. With `C[C@@H]1CN([C@H](C)CO)C(=O)c2cc(NC(=O)Nc3ccccc3)ccc2O[C@@H](C)CCCCO[C@H]1CN(C)Cc1ccc(Cl)c(Cl)c1` the cytotoxicity call was “active”. In the case of `CN1CCN(C(=O)C[C@H]2C=C[C@@H](NC(=O)Cc3ccccn3)[C@H](CO)O2)CC1`, the cytotoxicity call is reported as “inactive”. For `COC(=O)C1=CO[C@@H](O[C@@H]2O[C@H](CO)[C@@H](O)[C@H](O)[C@H]2O)/C(=C\CO)[C@@H]1CC(=O)OCCc1ccc(O)cc1`, the cytotoxicity call was “inactive”. In the case of `COc1ccc2nc3cc(Cl)ccc3c(Nc3cc(CN4CCCC4)c(O)c(CN4CCCC4)c3)c2n1.O=P(O)(O)O.O=P(O)(O)O.O=P(O)(O)O.O=P(O)(O)O`, the cytotoxicity call is reported as “inactive”. With `COCC(=O)N1CC[C@]2(CC1)CN([C@@H](CO)c1c2c2ccc(cc2n1C)OC)C(=O)CN1CCOCC1` the cytotoxicity call was “inactive”. In the case of `Cc1ccc(S(=O)(=O)N(C)C[C@@H]2Oc3ccc(NS(=O)(=O)c4cccs4)cc3CC(=O)N([C@@H](C)CO)C[C@H]2C)cc1`, the cytotoxicity call is reported as “inactive”. For `C[C@H](CO)N1C[C@H](C)[C@H](CN(C)C(=O)Nc2cccc3ccccc23)Oc2c(NS(=O)(=O)c3ccc(Cl)cc3)cccc2C1=O`, the cytotoxicity call was “inactive”. `C[C@@H]1CN([C@H](C)CO)C(=O)Cc2cc(NC(=O)Cc3ccccc3)ccc2O[C@@H]1CN(C)Cc1ccc(Cl)c(Cl)c1` was tested, and the cytotoxicity call was “active”. In the case of `CC1NC(=O)C2CCCN2C(=O)C(CC(N)=O)NC(=O)C2CSSCC(N)C(=O)NC3CSSCC(NC1=O)C(=O)NC(C(C)O)C(=O)NCC(=O)NC(C(=O)NC(Cc1ccc(O)cc1)C(=O)O)CSSCC(NC(=O)C(Cc1ccc(O)cc1)NC(=O)C(CCC(=O)O)NC3=O)C(=O)N2` (stereo not drawn), the cytotoxicity call is reported as “inactive”. In the case of `C[C@H](CO)N1C[C@H](C)[C@@H](CN(C)Cc2ccc(Cl)c(Cl)c2)Oc2ccc(NS(=O)(=O)c3cccs3)cc2CC1=O`, the cytotoxicity call is reported as “inactive”. `COc1ccc(S(=O)(=O)N(C)C[C@H]2Oc3c(NC(=O)c4ccncc4)cccc3C(=O)N([C@@H](C)CO)C[C@H]2C)cc1` was tested, and the cytotoxicity call was “inactive”. `C[C@H]1CCCCO[C@H](CN(C)C(=O)C2CCCCC2)[C@@H](C)CN([C@@H](C)CO)C(=O)c2cc(NC(=O)Nc3cccc4ccccc34)ccc2O1` was tested, and the cytotoxicity call was “inactive”. In the case of `O=C(Oc1cccc2cccnc12)c1ccccc1`, the cytotoxicity call is reported as “inactive”.
